The results in this text go back to the supplement of paper PMC9694430.

Where a name gives a salt, the structure may show the parent alone.

Chain of LOC_OS06G16330-cb003 (as listed by the source): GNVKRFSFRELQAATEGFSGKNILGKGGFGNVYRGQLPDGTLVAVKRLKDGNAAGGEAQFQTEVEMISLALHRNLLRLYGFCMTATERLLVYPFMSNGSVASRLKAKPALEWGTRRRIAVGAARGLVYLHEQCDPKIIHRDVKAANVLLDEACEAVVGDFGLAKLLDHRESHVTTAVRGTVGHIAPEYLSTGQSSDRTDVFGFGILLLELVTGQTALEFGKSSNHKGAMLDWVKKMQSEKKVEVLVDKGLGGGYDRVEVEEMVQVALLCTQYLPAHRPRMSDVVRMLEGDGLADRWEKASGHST

For one assay, the system named is LOC_OS05G43570-cb004. The assay can be described thus: thermal shift delta Tm vs DMSO control; higher = stronger stabilization (binding). The settings on record: 12.5 µM; protein concentration 2 µM. An outline of the steps:
(§1)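 The melting temperature shift given here is a triplicate mean, measured against protein that received only DMSO. Melting temperatures came from Boltzmann fits of differential scanning fluorimetry data on E. coli-expressed, purified rice kinase domain constructs. Each 19.5 μl well contained 2 μM kinase, 100 mM potassium phosphate pH 7.5, 150 mM NaCl, 10% glycerol, 5 × SYPRO Orange and compound in DMSO. Plates were scanned from 25°C to 95°C at 0.05°C/s.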
Turning to `Cc1cc(NC(=O)c2cccc(NC(=O)/C=C/CN(C)C)c2)ccc1Nc1nccc(-c2cccnc2)n1`, the “thermal shift delta Tm” value worked out at 0.56 °C.

With `Nc1nccc(Oc2ccc(NC(=O)c3c[nH]cc(-c4ccc(F)cc4)c3=O)cc2F)c1Cl`, the “thermal shift delta Tm” value was found to be 1.01 °C.

`COc1ccc(/C=C/C(=O)C2(C(=O)/C=C/c3ccc(OC)c(OC)c3)CCCCC2)cc1OC`: the “thermal shift delta Tm” value stood at 0.25 °C. On the same count and under the same terms, as for `CC(C)CC(=O)Nc1n[nH]c2c1CN(C(=O)C1CCN(C)CC1)C2(C)C`, the figure is 0.86 °C.

The test system of a further assay is LOC_OS06G16330-cb003. The assay is described as above. The settings on record: 12.5 µM; protein concentration 2 µM. An outline of the steps:
as §1
`CCn1c(=O)c(-c2ccc(-c3cncs3)cc2Cl)cc2cnc(Nc3ccc(N4CCN(C)CC4)cc3)nc21`: the “thermal shift delta Tm” value is -0.19 °C. The same measure, in the same setting: as for `CNC(=O)c1cccc(-c2ccc3c(N4CCOC[C@@H]4C)nc(N4CCOC[C@@H]4C)nc3n2)c1` [Vistusertib (AZD2014)], the figure is 0.19 °C; as for `CC(C)S(=O)(=O)c1ccc2nccc(Nc3ccc4scnc4c3)c2c1`, 2.09 °C; as for `Cn1cc(-c2ccc3ncc(Cc4ccc5ncccc5c4)n3n2)cn1`, 2.64 °C. The same measure, in the same setting: then `N#Cc1ccc2ncnc(NCCc3ccccc3)c2c1` [Senexin A], with 2.48 °C; and `O=C1NC(=O)/C(=C/c2ccc3nccc(-c4ccncc4)c3c2)S1`, with 3.51 °C. On the same count and under the same terms, then `Cn1cnc2c(F)c(Nc3ccc(Br)cc3F)c(C(=O)NOCCO)cc21`, with -0.03 °C; and `Cc1cc(Nc2ncc(Cl)c(Nc3ccccc3S(=O)(=O)C(C)C)n2)c(OC(C)C)cc1C1CCNCC1` [Ceritinib (LDK378)], with 4.76 °C; and `Cc1nc2ccc(-n3ncc(C(=O)c4cc5ccccc5[nH]4)c3N)cc2[nH]1`, with 0.87 °C. Regarding `C=C[C@@](C)(/C=C/c1ccc(O)cc1)CCC=C(C)C` [Bakuchiol], the “thermal shift delta Tm” value is -0.03 °C. On the same count and under the same terms, then `C=CC(=O)Nc1cccc(Nc2nc(Nc3ccc(N4CCN(C(C)=O)CC4)cc3OC)ncc2C(F)(F)F)c1` [Rociletinib (CO-1686, AVL-301)], with 4.77 °C; and `CCCS(=O)(=O)Nc1ccc(F)c(C(=O)c2c[nH]c3ncc(-c4ccc(Cl)cc4)cc23)c1F` [Vemurafenib (PLX4032, RG7204)], with 8.05 °C; and `COc1cc(OC)c(C=C2C(=O)Nc3ccccc32)c(OC)c1`, with -0.29 °C.

`CCN(CC)CCCC(C)Nc1nc(C)cc(Nc2ccc3nc(C)cc(N)c3c2)n1` (configuration not stated): the “thermal shift delta Tm” value is -0.04 °C. On the same count and under the same terms, as for `CN1CC(O)C2=C/C(=N/NC(N)=O)C(=O)C=C21` (configuration not stated) [Carbazochrome], the figure is 0.27 °C; as for `Cc1cc(Nc2cc(N3CCN(C)CC3)nc(/C=C/c3ccccc3)n2)n[nH]1`, 5.06 °C. Still for that read-out and setting: as for `Cc1ccc(NC(=O)Nc2cc(C(F)(F)F)ccc2F)cc1Nc1ccc2c(c1)NC(=O)/C2=C\c1ccc[nH]1`, the figure is 1.54 °C. The same measure, in the same setting: then `CO[C@H]1C[C@@H]2CC[C@@H](C)[C@@](O)(O2)C(=O)C(=O)N2CCCC[C@H]2C(=O)O[C@H]([C@H](C)C[C@@H]2CC[C@@H](O)[C@H](OC)C2)CC(=O)[C@H](C)/C=C(\C)[C@@H](O)[C@@H](OC)C(=O)[C@H](C)C[C@H](C)/C=C/C=C/C=C/1C` [Rapamycin (Sirolimus)], with -0.23 °C; and `C[S+]([O-])c1ccc(-c2nc(-c3ccc(F)cc3)c(-c3ccncc3)[nH]2)cc1` (configuration not stated), with 0.69 °C; and `CO[C@H]1CC[C@H](N2C(=O)CNc3ncc(-c4ccc(C(C)(C)O)nc4)nc32)CC1`, with -0.57 °C. Consider `O=C(Nc1ccccc1C(=O)NC1CCCCNC1=O)c1cc2ccccc2s1` (configuration not stated), for which the “thermal shift delta Tm” value was -0.39 °C. The same measure, in the same setting: as for `CCN1CCN(Cc2ccc(-c3cc4c(N[C@H](C)c5ccccc5)ncnc4[nH]3)cc2)CC1`, the figure is 4.68 °C; as for `Cc1cnc(NC(=O)Nc2cc(Br)c(C)cc2OC[C@@H]2CNCCO2)cn1`, 0.75 °C; as for `Cc1ccc(NC(=O)c2ccc(CN3CCN(C)CC3)cc2)cc1Nc1nccc(-c2cccnc2)n1` [Imatinib Mesylate (STI571)], 0.2 °C.

`NC(=O)c1ccc(N(C(N)=O)c2c(F)cccc2F)nc1-c1ccc(F)cc1F`: the “thermal shift delta Tm” value is -0.58 °C.

Regarding `Cc1nc(-c2cn3c(n2)-c2ccc(-c4cnn(C(C)(C)C(N)=O)c4)cc2OCC3)n(C(C)C)n1` [Taselisib (GDC 0032)], the “thermal shift delta Tm” value is -0.08 °C.

As for `COc1cc(N2CCC(N(C)C)CC2)ccc1Nc1ncc(Cl)c(Nc2ccccc2P(C)(C)=O)n1`, the “thermal shift delta Tm” value stood at 8.95 °C. Regarding `COc1cc2c(Nc3ccc(NC(=O)c4ccccc4)cc3)ncnc2cc1OCCCN1CCOCC1`, the “thermal shift delta Tm” value is 1.97 °C. The same measure, in the same setting: then `CNC(=O)c1cc(Oc2ccc(NC(=O)Nc3cc(C(C)(C)C)nn3-c3ccc4ncccc4c3)c(F)c2)ccn1` [Rebastinib (DCC-2036)], with 10 °C; and `CC(C)(CO)n1cc(C(=O)c2cncc(NC(=O)Cc3ccc(Cl)cn3)c2)c2cnc(N)nc21`, with 2.22 °C.

On to `CS(=O)(=O)N1CCN(Cc2cc3nc(-c4cccc5[nH]ncc45)nc(N4CCOCC4)c3s2)CC1` [Pictilisib (GDC-0941)], for which the “thermal shift delta Tm” value is 0.57 °C. The same measure, in the same setting: as for `C[C@@H]1COC(Nc2ccc3ncnc(Nc4ccc(OCc5nccs5)c(Cl)c4)c3c2)=N1` [Varlitinib], the figure is 1.46 °C; as for `COc1cc(Nc2ncc(F)c(Nc3ccc4c(n3)NC(=O)C(C)(C)O4)n2)cc(OC)c1OC`, 12.2 °C; as for `CC(C)n1nc(-c2ccc3oc(N)nc3c2)c2c(N)ncnc21`, 2.84 °C. On the same count and under the same terms, then `Cc1cc(NC(=O)c2cccc(NC(=O)/C=C/CN(C)C)c2)ccc1Nc1nccc(-c2cccnc2)n1`, with 2.18 °C; and `Nc1nccc(Oc2ccc(NC(=O)c3c[nH]cc(-c4ccc(F)cc4)c3=O)cc2F)c1Cl`, with 6.76 °C. Same read-out and setting: as for `COc1ccc(/C=C/C(=O)C2(C(=O)/C=C/c3ccc(OC)c(OC)c3)CCCCC2)cc1OC`, the figure is -0.37 °C; as for `CC(C)CC(=O)Nc1n[nH]c2c1CN(C(=O)C1CCN(C)CC1)C2(C)C`, -0.05 °C.
